This note sets out measurements from PubChem BioAssay AID1259423 (Fisher Drug Discovery Resource Center, 2018).

Screen size: about 270,000 compounds; about 410 (0.15%) were called active. Cut-off read from the data, not from the text of the source: active = activation above about 40%; inactive = the rest, inconclusive results apart. Only a selection was taken, and actives are over-represented in it overall.

The test system of this assay is Aedes aegypti neuropeptide Y-like receptor 7 (NPYLR7). Nature of the assay: agonists of mosquito NPYLR7 receptor, primary screen, cell-based, Aedes aegypti, calcium fluorescence, mosquito biting behavior (AID 1259423).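 Note: 0% = vehicle and 100% = reference agonist at the receptor.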 Particulars: HEK293T NPYLR7/Galpha15, GCaMP6s calcium fluorescence, at 10 µM, stronger effect = higher value.
Where [1] appears, read: measured here: Max-Min RFU normalised activation.

Regarding `CCN(CC)c1onc(-c2ccc(F)cc2)c1CN(CCOC)C(=O)Cc1ccccc1`, the activation is 15% (inactive). Moreover, under setting [1], the activation is 16.6%.
Regarding `O=S(=O)(Cc1ccc(F)cc1)NCc1ccccc1OC(F)F`, the activation is 1.17% (inactive). Moreover, the activation under setting [1] came to 1.23%.
As to `COc1ccc(C)c2sc(N(CCCN3CCOCC3)C(=O)c3ccc([N+](=O)[O-])cc3)nc12`, the activation is -0.485% (inactive). Also, the activation under setting [1] was found to be -6.29%.
Taken in the same sequence, the figures for `CCOc1nc(-c2ccc(C(F)(F)F)cc2)n(-c2ccc(NCC(O)COCc3ccccc3)cc2)n1` (configuration not stated) were -2.33% (inactive) and 4.92%.
Regarding `Cc1cc(S(=O)(=O)C(CNC(=O)CC(C)(C)C)c2cccs2)ccc1F` (configuration not stated), the activation is 5.15% (inactive). The activation under setting [1] came to 2.88%.
The like results for `CCc1nc2ccc(C(=O)N(C)Cc3ccco3)cn2c1N(C)CCC(C)C` were, in that order, -5.57% (inactive) and -12.5%.
`Cc1ccc(Cl)cc1NC(=O)CN1C(=O)c2ccc([N+](=O)[O-])cc2C1=O`: the activation is -3.83% (inactive). The activation under setting [1] was determined as -10.3%.
Taken in the same sequence, the figures for `O=C(CCc1ccco1)N1CCc2onc(-c3ccc(C(F)(F)F)cc3)c2C1` were 3.67% (inactive) and -10.1%.
Taken in the same sequence, the figures for `COc1ccc(C(=O)C=Cc2cc(Br)c(O)c(OC)c2)cc1F` were 172% (active) and 160%.
The like results for `CSc1[s+]sc2c1-c1ccc(C)cc1NC2(C)C` were, in that order, -1.46% (inactive) and 5.63%.
With `COCCNC(=S)N(CCC#N)CCN(CCC#N)C(=S)NCCOC`, the activation is -2.49% (inactive). For the same compound, the activation under setting [1] worked out at -3.45%.
For `CC(C)CC(NC1CCN(C(=O)c2ccccc2)CC1)c1ncnn1C` (configuration not stated), the activation was 8.96% (inactive). Besides, the activation under setting [1] is 6.07%.
Take `O=C(Cc1cnn(-c2ccccc2)n1)N1CCCCCCC1`: the activation is 10.9% (inactive). Further, the activation under setting [1] was determined as 7.94%.
The like results for `COc1cc(C=C2SC(=S)NC2=O)cc(Br)c1O` were, in that order, 668% (active) and 942%.
As for `COC(=O)Cn1cc(C=C(C#N)C(=O)NCCc2c[nH]c3ccccc23)c2ccccc21`, the activation is 1.04% (inactive). Under setting [1], the activation is 1.01%.
Taken in the same sequence, the figures for `CC(=O)Oc1ccc(Cn2c(C)c(C(=O)NCc3ccc(C(C)C)cc3)sc2=O)cc1` were -6.93% (inactive) and -8.16%.
